# Measurements from PubChem BioAssay.
# “And” between values parts separate entries of the source, which are not always exact repeats. Equal values may be shown once. Where a structure was tested more than once in an assay, its records may differ in their call. The source made the active and inactive calls.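 The calls were made as follows: active = mean z-score across replicates of 1.96 or higher in either the MELAS or the Rieske mutant cell line; inactive = the rest.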
# Experiment: viability loss with induced miR-34 in A549 – imaging, A549 dox-inducible miR-34, nuclei and caspase counts, primary screen (AID 1347080)
# Conditions: A549 miR-34 inducible, Hoechst nuclei count, 48 h; measured here: total cells without miR-34 induction
# Also: test concentration not given here.
row,SMILES,cell count
1,CNC1CC(c2ccc(Cl)c(Cl)c2)c2ccccc21 (stereo not given),5240
2,CCCCCN(C)CCC(O)(P(=O)(O)O)P(=O)(O)O,10800 and 10200
3,CNc1ccc2oc(C[C@@H]3OC4(CC[C@@H]3C)O[C@H](C(C)C(=O)c3ccc[nH]3)[C@H](C)C[C@H]4C)nc2c1C(=O)O (stereo not given in full),666
4,CCC1(C)CC(=O)NC(=O)C1,9420 and 9200
5,C[C@]12CC[C@@H](O)C[C@@H]1CC[C@@H]1[C@@H]2CC[C@]2(C)C(=O)CC[C@@H]12,9410
6,Oc1ccc2c3c1O[C@H]1c4oc5ccccc5c4C[C@@]4(O)[C@@H](C2)N(CC2CC2)CC[C@]314,10900
7,C[C@]12CC[C@H]3[C@@H](CC[C@]4(O)C[C@@H](O)CC[C@]34C=O)[C@@]1(O)CC[C@@H]2C1=CC(=O)OC1,713
8,C[C@]12CCC(=O)CC1CCC1C2CC[C@@]2(C)C1CC[C@]2(C)O (stereo not given in full),9990
9,C[C@]12CCC(=O)C=C1CC[C@@H]1[C@@H]2C(=O)C[C@]2(C)C(=O)CC[C@@H]12,10500
10,CN1C[C@H](CO)C=C2c3cccc4[nH]cc(c34)C[C@H]21,10400
11,C[N+]1(C)C2CC[C@H]1CC(OC(=O)C(CO)c1ccccc1)C2 (stereo not given in full),9340
12,O=C1OCCN1N=Cc1ccc([N+](=O)[O-])o1,9150
13,CN1[C@@H]2CC[C@H]1CC(OC(=O)C1C=Nc3ccccc31)C2 (stereo not given in full),10300 and 9930
14,C[C@]12CCC3[C@@H](CC[C@@H]4C[C@H](O)CC[C@]34C)[C@@H]1CCC2=O (stereo not given in full),9980
15,CCC1=C[C@@H]2CN3CCc4c([nH]c5ccccc45)[C@@](C(=O)OC)(C2)[C@@H]13,8930 and 7580
16,CCOC(=O)c1cncn1[C@@H](C)c1ccccc1,8960
17,Clc1ccc(C(Cn2ccnc2)OCc2csc3c(Cl)cccc23)c(Cl)c1 (stereo not given),7390 and 9720
18,C[C@]12CC[C@H](O)C[C@H]1CC[C@@H]1[C@@H]2C[C@@H](O)[C@]2(C)[C@@H](C3=CC(=O)OC3)CC[C@]12O,772
19,C[C@]12Cc3cn[nH]c3CC1CCC1C2CC[C@@]2(C)C1CC[C@]2(C)O (stereo not given in full),8800
20,CC1CCCC(O)CCCCCc2cc(O)cc(O)c2C(=O)O1 (stereo not given),9680

row,SMILES,cell count
1,C#CC(C)(O)CC (stereo not given),9450
2,CCC(=O)OC(Cc1ccccc1)(c1ccccc1)C(C)CN(C)C (stereo not given),10200
3,C(#CCN1CCCC1)CN1CCCC1,10100
4,CN1[C@@H]2CC[C@H]1CC(OC1c3ccccc3CCc3ccccc31)C2 (stereo not given in full),9070
5,CN[C@@H]1[C@@H](O)[C@@H](O[C@@H]2[C@@H](O)[C@H](O[C@H]3O[C@H]([C@@H](C)NC)CC[C@H]3N)[C@@H](N)C[C@H]2N)OC[C@]1(C)O,11500
6,C[N+]1([O-])[C@@H]2CC(OC(=O)[C@H](CO)c3ccccc3)C[C@H]1[C@@H]1O[C@@H]12 (stereo not given in full),9510
7,CN[C@@H]1[C@@H](O)[C@@H](O[C@@H]2[C@@H](O)[C@H](O[C@H]3O[C@H]([C@@H](C)NC)CC[C@H]3N)[C@@H](N)C[C@H]2N)OC[C@]1(C)O (tested in a mixture with another compound),7960
8,Oc1ccc2c3c1OC1C(O)CC[C@@]4(O)C(C2)N(CC2CCC2)CC[C@]314 (stereo not given in full),9720
9,C[C@]12CC(=CO)C(=O)CC1CCC1C2CC[C@@]2(C)C1CC[C@]2(C)O (stereo not given in full),9790
10,CCC1C(=O)OCC1Cc1cncn1C (stereo not given),9850 and 10500 and 11500
11,CN1CC[C@@]2(C)c3cc(O)ccc3N(C)[C@H]12,9440
12,C=C(C)[C@@H]1C2C(=O)O[C@H]1[C@H]1OC(=O)[C@@]34OC3C[C@]2(O)[C@@]14C (stereo not given in full),9830
13,C[C@]12CC[C@H](O)C[C@H]1CC[C@@H]1[C@@H]2CC[C@]2(C)[C@@H](C3=CC(=O)OC3)CC[C@]12O,568
14,CCC(C)(C)O,9470
15,Nc1cc2c(ncn2CCOCP(=O)(O)O)c(=O)[nH]1,3200
16,CCCCCC[C@H]1C(=O)O[C@H](C)C(NC(=O)c2cccc(NC=O)c2O)C(=O)O[C@@H](C)[C@@H]1OC(=O)CC(C)C (stereo not given in full),2720
17,C[C@]12CCC(O)CC1=CCC1C2CC[C@@]2(C)C1CC[C@]2(C)O (stereo not given in full),10100
18,Oc1cc2c(cc1O)C1c3ccccc3CNC1CC2 (stereo not given),10900
19,CC(C)(O)C1C2OC(=O)C1[C@]1(O)CC3O[C@]34C(=O)OC2[C@]14C (stereo not given in full) (tested in a mixture with another compound),9830
20,CC(=O)OCC(=O)[C@H]1CC[C@H]2[C@@H]3CC[C@H]4C[C@H](O)CC[C@]4(C)[C@H]3C(=O)C[C@]12C,9230

# Experiment: MELAS cybrid and Rieske KO viability enhancers – cell-based, MELAS cybrids, Rieske KO mouse fibroblasts, CellTiter-Glo, primary screen (AID 1508586);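 also: z relative to plate mean and SD of compound and empty wells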
# Conditions: MELAS cybrid survival, low glucose, CellTiter-Glo 48 h; stronger effect = higher value
row,SMILES,z-score
1,CCCCCN(C)CCC(O)(P(=O)(O)O)P(=O)(O)O,-0.786 (inactive) and -0.235 (inactive)
2,CCC1(C)CC(=O)NC(=O)C1,-0.143 (inactive) and 0.0597 (inactive)
3,C[C@]12CC[C@@H](O)C[C@@H]1CC[C@@H]1[C@@H]2CC[C@]2(C)C(=O)CC[C@@H]12,0.119 (inactive)
4,Oc1ccc2c3c1O[C@H]1c4oc5ccccc5c4C[C@@]4(O)[C@@H](C2)N(CC2CC2)CC[C@]314,-0.602 (inactive)
5,C[C@]12CCC(=O)C=C1CC[C@@H]1[C@@H]2C(=O)C[C@]2(C)C(=O)CC[C@@H]12,0.15 (inactive)
6,C[N+]1(C)C2CC[C@H]1CC(OC(=O)C(CO)c1ccccc1)C2 (stereo not given in full),0.0273 (inactive)
7,O=C1OCCN1N=Cc1ccc([N+](=O)[O-])o1,-1.23 (inactive)
8,CN1[C@@H]2CC[C@H]1CC(OC(=O)C1C=Nc3ccccc31)C2 (stereo not given in full),2.22 (active) and 0.522 (inactive)
9,C[C@]12CCC3[C@@H](CC[C@@H]4C[C@H](O)CC[C@]34C)[C@@H]1CCC2=O (stereo not given in full),-0.449 (inactive)
10,CCC1=C[C@@H]2CN3CCc4c([nH]c5ccccc45)[C@@](C(=O)OC)(C2)[C@@H]13,-0.196 (inactive) and 0.501 (inactive)
11,CCOC(=O)c1cncn1[C@@H](C)c1ccccc1,-0.428 (inactive)
12,Clc1ccc(C(Cn2ccnc2)OCc2csc3c(Cl)cccc23)c(Cl)c1 (stereo not given),0.182 and 1.75 (inactive)
13,C[C@]12CC[C@H](O)C[C@H]1CC[C@@H]1[C@@H]2C[C@@H](O)[C@]2(C)[C@@H](C3=CC(=O)OC3)CC[C@]12O,2.02 (active)
14,CCC(=O)OC(Cc1ccccc1)(c1ccccc1)C(C)CN(C)C (stereo not given),0.276 (inactive)
15,C(#CCN1CCCC1)CN1CCCC1,0.0358 (inactive)
16,CN1[C@@H]2CC[C@H]1CC(OC1c3ccccc3CCc3ccccc31)C2 (stereo not given in full),-1.44 (inactive)
17,CN[C@@H]1[C@@H](O)[C@@H](O[C@@H]2[C@@H](O)[C@H](O[C@H]3O[C@H]([C@@H](C)NC)CC[C@H]3N)[C@@H](N)C[C@H]2N)OC[C@]1(C)O,0.508 (inactive)
18,C[N+]1([O-])[C@@H]2CC(OC(=O)[C@H](CO)c3ccccc3)C[C@H]1[C@@H]1O[C@@H]12 (stereo not given in full),-1.22 (inactive)
19,CN[C@@H]1[C@@H](O)[C@@H](O[C@@H]2[C@@H](O)[C@H](O[C@H]3O[C@H]([C@@H](C)NC)CC[C@H]3N)[C@@H](N)C[C@H]2N)OC[C@]1(C)O (tested in a mixture with another compound),-0.902 (inactive)
20,CCC1C(=O)OCC1Cc1cncn1C (stereo not given),-0.194 (inactive) and -0.728 (inactive)
21,CN1CC[C@@]2(C)c3cc(O)ccc3N(C)[C@H]12,0.308 (inactive)
22,C=C(C)[C@@H]1C2C(=O)O[C@H]1[C@H]1OC(=O)[C@@]34OC3C[C@]2(O)[C@@]14C (stereo not given in full),0.399 (inactive)
23,C[C@]12CC[C@H](O)C[C@H]1CC[C@@H]1[C@@H]2CC[C@]2(C)[C@@H](C3=CC(=O)OC3)CC[C@]12O,-0.147 (inactive)
24,CCCCCC[C@H]1C(=O)O[C@H](C)C(NC(=O)c2cccc(NC=O)c2O)C(=O)O[C@@H](C)[C@@H]1OC(=O)CC(C)C (stereo not given in full),0.402 (inactive)
25,CC(=O)OCC(=O)[C@H]1CC[C@H]2[C@@H]3CC[C@H]4C[C@H](O)CC[C@]4(C)[C@H]3C(=O)C[C@]12C,-0.0226 (inactive)
